High-throughput results from PubChem.
In the library only some 3.2% were active in any assay of this set; here they are far more common.
AmpC inh detg: blocks E. coli AmpC beta-lactamase in detergent assay | AID 485294 | P00811 | actives 0.041% (n = 370,000) | Potency, µM (titrated, usually from 114 µM), usual class: inhibitors | AmpC hydrolysis of nitrocefin, absorbance 480 nm, 0.01% Triton; further: nearly all actives have a fitted effect of over 25% in size
Target sequence (P00811 whole entry, looked up): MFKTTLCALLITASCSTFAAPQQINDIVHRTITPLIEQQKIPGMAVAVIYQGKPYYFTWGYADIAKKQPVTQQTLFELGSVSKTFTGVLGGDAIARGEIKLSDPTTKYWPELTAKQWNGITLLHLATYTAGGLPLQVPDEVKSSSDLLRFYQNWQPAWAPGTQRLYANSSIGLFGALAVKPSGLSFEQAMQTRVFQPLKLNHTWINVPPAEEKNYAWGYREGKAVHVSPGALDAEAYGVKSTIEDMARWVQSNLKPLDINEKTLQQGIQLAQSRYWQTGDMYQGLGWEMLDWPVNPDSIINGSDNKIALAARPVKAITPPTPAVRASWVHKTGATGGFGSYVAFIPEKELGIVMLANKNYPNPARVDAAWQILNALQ
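AmpC (5.3 nM in the dispensed reagent) in 20 mM phosphate pH 7.0 with 0.01% (detergent screen) or 0.0001% Triton X-100 was preincubated with compounds for 15 min at room temperature. Nitrocefin was then added from an 800 uM solution, and hydrolysis was followed at 480 nm.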
AMA1-RON2 inh: disrupts binding of P. falciparum AMA1 to RON2; AlphaScreen AMA1-biotinylated RON2 peptide binding; Potency, µM (series often up to 58.2 µM), hits mostly inhibitors; actives 0.2% (n = 360,000); AID 720542; further: nearly all actives have a fitted effect of over 45% in size
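AMA1 (3D7) with his tag at 25 nM final met compounds first, then biotinylated RON2 peptide at 25 nM; detection used donor plus acceptor beads, 10 µg/mL apiece, read by AlphaScreen after 30 min at room temperature.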
RE007 growth inh: less growth of the S. pombe RE007 Vpr strain; S. pombe RE007 Vpr strain, BacTiter-Glo ATP luminescence, 24 h; Potency, µM (top dose mostly 92.2 µM), most hits filed as inhibitors; actives 0.21% (n = 360,000); active means well fitted falling curve with a large enough effect; inconclusive means small, poorly fitted or top-dose-only effect; inactive means no such curve, though single readings can be large or run the other way; further: nearly all actives have a fitted effect of over 50% in size
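Fission yeast RE007 carrying one integrated HIV-1 vpr copy, seeded at OD 0.01 in PMG+AL medium with 23 nL pinned compound. Grown 24 h at 30 degrees; viability read by BacTiter-Glo luminescence after 5 min.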
Sm TGR inh: S. mansoni TGR enzyme inhibition. Q962Y6. purified TGR, DTNB reduction, TNB absorbance 405 nm. Potency, µM (doses to about 114 µM), hits mostly inhibitors. actives 3% (n = 360,000); further: nearly all actives have a fitted effect of over 60% in size
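First, TGR (20 nM dispensed) and NADPH were mixed with compound. Second, a 15 min room-temperature incubation followed. Third, further NADPH and then DTNB were added to start the reaction. Finally, TNB absorbance was monitored kinetically.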
AmpC inh no detg: inhibitors of E. coli AmpC beta-lactamase without detergent; actives 0.52% (n = 330,000); P00811; AID 485341; Potency, µM (highest dose often 57.1 µM), hits mostly inhibitors; AmpC nitrocefin hydrolysis, absorbance 480 nm, 0.0001% Triton; further: nearly all actives have a fitted effect of over 20% in size
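AmpC (5.3 nM in the dispensed reagent) in 20 mM phosphate pH 7.0 with 0.01% (detergent screen) or 0.0001% Triton X-100 was preincubated with compounds for 15 min at room temperature. Nitrocefin was then added from an 800 uM solution, and hydrolysis was followed at 480 nm.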
Numbers stand for hits; . = inactive; ? = inconclusive; / = no result shown; [ ] = remark or other dose. Unless noted, the call rests on the fitted dose curve; in most records, active means well fitted curve in the direction sought with a large enough effect; inconclusive means small, poorly fitted or top-dose-only effect, or another doubt; inactive means no such curve, though single readings can be large; an effect the other way counts as inactive or inconclusive.

SMILES	AmpC inh detg	AMA1-RON2 inh	RE007 growth inh	Sm TGR inh	AmpC inh no detg
Cc1c(N=Nc2ccc(O)cc2)c(=O)n(-c2ccccc2)n1C	.	.	.	.	.
Cc1cc(/C=C2/C(=O)NC(=O)N(C)C2=O)c(C)n1-c1ccccc1	.	.	?	/	.
CCOC(=O)c1ccc(S(=O)(=O)N2CCC(N3CCCCCC3)CC2)cc1	/	.	.	/	/
c1ccc(C2c3[nH]c4ccccc4c3CCN2Cc2cccn2-c2ccccn2)nc1 (stereo unspecified)	.	.	.	50µM	.
O=C(Nc1ccc(S(=O)(=O)N2CCCC2)cc1)c1cccc(OC(F)F)c1	.	.	.	.	32µM
Clc1ccc(C[n+]2csc3ccccc32)cc1	.	.	.	4.5µM	.
O=C(NCc1ccc(F)cc1)C1CCCCN1S(=O)(=O)c1ccc(F)cc1 (stereo unspecified)	.	/	/	.	/
Nc1c(C(=O)NC2CC2)sc2nc3c(c(-c4ccco4)c12)CC/C3=C/c1ccco1	.	.[2.32 µM]	.	5µM	.
Cc1ccc(S(=O)(=O)C(CNC(=O)C(=O)NCCc2ccccc2)c2ccco2)cc1 (stereo unspecified)	.	/	/	45µM	/
NS(=O)(=O)c1ccc(Cc2ncc(C(F)(F)F)cc2Cl)s1	.	.	.	.	.
COc1ccc(NC(=O)CN(C)C(=O)c2cccc(S(=O)(=O)N3CCN(C)CC3)c2)cc1	.	.	.	89µM	.
CCOc1ccccc1NC(=O)C1CCCN(S(=O)(=O)c2cccc3cccnc23)C1 (stereo unspecified)	.	.	.	.	5.62µM
O=C(CSc1cccc[n+]1[O-])CSc1cccc[n+]1[O-]	.	.	7.9µM	.	.
COC(=O)N1C(=O)[C@](c2ccc(OC)cc2)(C(C)C)N1C(=O)OC	.	.	.	45µM	.
CCOC(=O)c1ccc(NC(=O)c2nc(SCc3ccccc3F)ncc2Cl)cc1	.	/	/	.	/
COc1ccc2c(c1)nc(SCC(=O)c1ccc(Br)s1)n2C	.	.	.	31.6µM	.
N#Cc1ccc(C[C@@H](NS(=O)(=O)c2ccc(C(=O)O)cc2)C(=O)O)cc1	.	/	/	.	.
Oc1ccc(Cl)cc1C1=NNC(c2cc(Br)cc3c2OCOC3)C1 (stereo unspecified)	.	.	.	25µM	.
COc1ccc(-c2cc(CNC(=O)CCl)on2)cc1	?	.	.	35.5µM	.
Cc1cc(C)n2nc(S(=O)(=O)NC3CCCCC3)nc2n1	.	.	.	.	2.5µM
Cc1ccccc1CS(=O)(=O)Cc1ccc(C(=O)NCc2ccc(F)cc2)o1	.	/	/	.	/
Cc1ccc(C(=O)NC(=S)NCc2ccccc2)cc1	.	.	?	6.3µM	.
O=C(Cc1cccc2ccccc12)N/N=C/c1ccc(OC(=O)/C=C/c2ccco2)cc1	?	.	.	?	35.5µM
COc1ccc(-c2nc(CSCC(=O)N3CCc4ccccc4C3)c(C)o2)cc1OC	.	.	.	32µM	.
CCC1CCCCN1C(=O)CCc1nnc(Cc2c[nH]c3ccccc23)o1 (stereo unspecified)	.	.	.	25.1µM	.
SMILES	AmpC inh detg	AMA1-RON2 inh	RE007 growth inh	Sm TGR inh	AmpC inh no detg
COc1cccc(C2CC(=O)Nc3c2c(=O)n(C)c2nc4ccccc4n32)c1OC (stereo unspecified)	.	/	/	.	/
COc1cc(NCCCCC(C)N)c2nccc(C)c2c1 (stereo unspecified)	/	.	.	/	/
Clc1cccc(CNc2ncnc3c2nc2n3CCCC2)c1	.	/	/	.	/
CCOc1ccc(NC(=O)c2nc(S(=O)(=O)Cc3ccccc3F)ncc2Cl)cc1	.	/	/	7.1µM	/
CC1(C)Cc2c(C#N)c(N)sc(=S)c2CO1	.	.	.	?	.
CCC(C(=O)Nc1cc(-c2nc3cccnc3s2)ccc1C)c1ccccc1 (stereo unspecified)	.	/	/	.	/
CCCc1nc2c(=O)n(C)c(=O)nc-2n(C)n1	.	.	.	?	.
COc1cccc(CN2CCNC(=O)C2CC(=O)NC2CCCC2)c1OC (stereo unspecified)	.	.	.	?	.
COC(=O)N1C(=O)[C@](c2ccsc2)(C(C)C)N1C(=O)OC	.	.	.	32µM	.
O=C(Nc1ccc(F)c(Cl)c1)C1CCCN1S(=O)(=O)c1ccc(F)cc1 (stereo unspecified)	.	/	/	.	/
C#CC(=O)N(c1ccc(OC)c(OC)c1)C(C(=O)NC1CCCC1)c1cccs1 (stereo unspecified)	.	.	.	5.6µM	?
Cn1cnc(S(=O)(=O)Nc2ccccc2N2CCOCC2)c1	.	.	.	.	.
CCCCNC(=O)CS(=O)Cc1nc(-c2ccc(C)cc2)oc1C (stereo unspecified)	?	.	.	45µM	.
CCOC(=O)N1CCN(c2ncnc3c2cnn3-c2ccc(Cl)cc2)CC1	.	/	/	.	6.3µM
Cn1c(=S)c2[nH]c(SCCN)nc2n(C)c1=O	/	.	.	/	/
COc1ccc(C2c3c(oc4ccc(F)cc4c3=O)C(=O)N2Cc2ccc3c(c2)OCO3)cc1 (stereo unspecified)	.	/	/	.	/
O=C(NCCc1ccccc1)c1ccc2c(c1)N(Cc1ccc(Cl)cc1)C(=O)CS2	.	/	/	.	/
S=C1SCN(Cc2cccs2)CN1Cc1cccs1	/	.	.	/	/
CCCCn1c(C)c(C(=O)OCC)c2c(CN3CCOCC3)c(O)ccc21	?	.	.	39.8µM	.
CCC(=O)N1N=C(c2cccs2)CC1c1ccc(C)cc1 (stereo unspecified)	.	.	.	.	.
CCCCC1CCC(CCCC(C)CCC(=O)O)CC1 (stereo unspecified)	.	/	/	.	/
Cc1ccc(CNc2ccc(O)cc2)cc1	.	.	.	11µM	.
Cc1cccc(C(=O)Nc2nc3nc(-c4ccccc4)cc(=O)n3[nH]2)c1	.	/	/	.	/
Clc1ncnc2c1oc1ccccc12	.	.	.	.	0.28µM
C[C@H](NC(=O)c1ccccc1)C(=O)N1CCN(Cc2ccc3c(c2)OCO3)CC1	/	.	.	/	.
SMILES	AmpC inh detg	AMA1-RON2 inh	RE007 growth inh	Sm TGR inh	AmpC inh no detg
CCN(Cc1ccccc1)C(=O)c1cc2c(s1)-c1c(C)cccc1OC2	.	/	/	.	/
CN1C=C/C(=C\c2cc[n+](C)c3ccccc23)c2ccccc21	?	.	3.2µM	.	.
Cc1nn2c(C)c(C(=O)NC(C)(C)C)cnc2c1-c1ccc(F)cc1	.	/	/	.	/
O=C(NCCc1ccccc1)c1nccc2ccccc12	.	.	.	.	.
O=C(/C=C/c1ccco1)Nc1sc2c(c1C(=O)O)CCC2	?	.	.	40µM	.
COCCn1nnnc1C(c1cc2c(C)cc(C)cc2[nH]c1=O)N1CCCCCC1 (stereo unspecified)	.	.	.	13µM	.
CCN(C(=O)c1nn(-c2ccc(C)cc2)c(=O)c2c1c1ccccc1n2C)c1ccc(F)cc1	.	/	/	.	/
